# From PubChem
# An excerpt weighted towards active compounds, which were near 2.6% of everything screened.
# LGR2 antag – inhibitors of bursicon-induced LGR2 CRE-luciferase signal, primary screen, cell-based, HEK293, CRE-luciferase reporter, bursicon stimulation. inhibition, % at 9.99 µM. bursicon-stimulated, 4 h. 380,000 tested, 0.35% active. Drosophila bursicon receptor LGR2 (rickets). AID 720647, 2013;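 active = drop in luminescence signal, shown as inhibition above about 50% in the replicate tests, limit read from the data, passing the limit was not always enough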;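 note: agonist challenge used bursicon conditioned medium at about half maximal strength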
# aDG glyco act – activators of alpha-DG glycosylation, primary screen, uHTS, Pro5-aDG cells, AlphaScreen; alpha-DG glycosylation AlphaScreen (IIH6); 0% Pro5, 100% B10-LARGE cell signal; activation, % at 10 µM; 360,000 tested, 0.22% active; AID 624168, 2012;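 active = activation of at least 8% versus controls, or a plate z-score of at least 8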;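 note: Pro5 are CHO cells carrying HIG-tagged alpha-DG that lacks glycosylation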
# TWEAK-Fn14 inh – inhibitors of TWEAK-Fn14 signaling, primary screen, luciferase reporter cells, uHTS | AID 1159606, 2016 | 360,000 tested, 2% active | TWEAK-stimulated Fn14 reporter cells, luciferase luminescence, 8 h | inhibition, % at 10 µM; in the data active = inhibition above about 50%
# HSP90 refold inh – HSP90 inhibitors, primary screen, cell lysate, luminescence; 290,000 tested, 0.91% active; Rabbit reticulocyte lysate, luciferase refolding luminescence, 3 h; inhibition, % at 5.6 µM; Heat shock protein HSP 90 (rabbit reticulocyte lysate; luciferase refolding);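 active = inhibition above the screen-wide mean plus 3 SD, computed separately per campaign, cut at about 16% in these data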;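 note: 0% = DMSO wells and 100% = 60 µM geldanamycin wells; inhibitors lower the luminescence because luciferase stays unfolded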
# EBV LMP1 NFkB – EBV LMP1-driven NF-kappaB luciferase reporter inhibitors, primary screen, cell-based, luminescence, single point; LMP1-induced NF-kappaB luciferase reporter cells; inhibition, % at 12.5 µM; 350,000 tested, 0.69% active; AID 504558, 2011; in the data active = inhibition above about 41%;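 note: 0% = neutral control wells and 100% = reference inhibitor control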
# TROY signal inh – inhibitors of TROY-driven NF-kB signaling, primary screen, Q293 LMP1-TROYcd cells, NF-kB luciferase, uHTS. Q293 LMP1-TROYcd NF-kB luciferase reporter, 4 h. 360,000 tested, 0.98% active. inhibition, % at 10 µM;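 active = compounds whose plate-normalised and pattern-corrected inhibition of the luciferase reporter signal at the single screening dose is 50% or more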
# HSP90 inh confirm – HSP90 inhibitors, confirmation, cell lysate, luminescence; shares compounds with HSP90 refold inh; rabbit reticulocyte lysate, luciferase refolding luminescence, 3 h; inhibition, % at 5.9 µM; 2,300 tested, 64% active; AID 1846, 2009; in the data active = inhibition above about 18%;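 note: 0% = vehicle wells and 100% = reference inhibitor wells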
# FLuc counter – firefly luciferase inhibitors, HSP90 counter-screen, confirmation, artefact control for HSP90 inhibitor project, biochemical, luminescence, triplicate; shares compounds with HSP90 refold inh; purified native firefly luciferase; inhibition, % at 5.9 µM; 2,300 tested, 48% active; AID 1847, 2009;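 active = inhibition above the mean inhibition of all tested sample wells plus 3 SD, cut at about 10% in these data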;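 note: 0% = DMSO with luciferase and 100% = wells lacking luciferase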
# Target sequence (P08659 whole entry, looked up): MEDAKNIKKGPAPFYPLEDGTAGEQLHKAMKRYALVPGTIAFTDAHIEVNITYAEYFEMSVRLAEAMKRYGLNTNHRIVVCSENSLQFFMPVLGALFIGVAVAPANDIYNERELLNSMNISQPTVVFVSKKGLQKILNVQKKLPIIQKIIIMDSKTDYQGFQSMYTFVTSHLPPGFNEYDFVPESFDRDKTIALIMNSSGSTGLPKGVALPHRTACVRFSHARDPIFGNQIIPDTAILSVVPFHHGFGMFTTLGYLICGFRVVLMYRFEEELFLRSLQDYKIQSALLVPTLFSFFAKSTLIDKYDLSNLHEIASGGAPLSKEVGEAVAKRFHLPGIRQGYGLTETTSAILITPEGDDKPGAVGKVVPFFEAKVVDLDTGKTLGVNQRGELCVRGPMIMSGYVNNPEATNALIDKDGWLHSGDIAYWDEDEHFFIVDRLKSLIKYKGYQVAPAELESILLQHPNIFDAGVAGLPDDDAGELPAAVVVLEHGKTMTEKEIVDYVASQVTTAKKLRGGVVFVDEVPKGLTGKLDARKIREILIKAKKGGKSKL
# * hit, by the source's call; ? = inconclusive; . = no result given.
SMILES,LGR2 antag,aDG glyco act,TWEAK-Fn14 inh,HSP90 refold inh,EBV LMP1 NFkB,TROY signal inh,HSP90 inh confirm,FLuc counter
O=C(Nc1ccc(NC(=O)C2CC2)cn1)c1ccccc1,20,0,54*,17*,8,35,39*,21*
CC(=O)N(/N=C1\Sc2ccccc2C1=O)c1ccccc1C,.,0,19,35*,-41,-47,74*,-26
CCCNC(=O)C[C@@H]1C[C@@H]2c3cc(NC(=O)C4CCOCC4)ccc3O[C@@H]2[C@H](CO)O1,5,.,.,.,.,.,.,.
COCCn1c(C)cc(C(=O)CSc2nnc(C)s2)c1C,.,0,91*,48*,74*,13,80*,72*
Cn1nc(-c2ccc(Cl)cc2)nc2c(=O)n(C)c(=O)nc1-2,.,.,.,95*,.,.,97*,90*
C/C=C/c1ccc2c(c1)O[C@@H](CN(C)C(=O)C1CC1)[C@H](C)CN([C@H](C)CO)S2(=O)=O,4,.,.,.,.,.,.,.
CCS(=O)(=O)N1CCC2(CC1)CN(Cc1ccccc1OC)[C@@H](CO)c1c2c2ccc(OC)cc2n1C,-14,.,.,.,.,.,.,.
COc1ccc(C)cc1S(=O)(=O)Nc1ccc2c(c1)OCCO2,-1,0,2,3,5,-1,.,.
CCCC(=O)Nc1ccc2c(c1)C(=O)N(C)C[C@@H](OC)[C@@H](C)CN(Cc1ccccc1)[C@@H](C)CO2,-18,.,.,.,.,.,.,.
Cc1cc(C(=O)O)ccc1N/C=C1\CCCC(C)C1=O (configuration not stated),.,0,25,34*,-43,.,70*,32*
O=C1COc2ccc3ccccc3c21,3,0,9,25*,-14,48,6,-3
CN1C(=O)c2cc(NC(=O)c3cnccn3)ccc2OC[C@@H]2O[C@@H](CC(=O)N[C@@H]3CCN(Cc4ccccc4)C3)CC[C@H]21,-7,.,.,.,.,.,.,.
COc1ccc(S(=O)(=O)Nc2ccc3c(c2)C(=O)N([C@H](C)CO)C[C@@H](C)[C@@H](CN(C)Cc2ccncc2)OCCCC[C@@H](C)O3)cc1,1,.,.,.,.,.,.,.
COc1ccc(S(=O)(=O)n2nc(-c3cc(OC)c(OC)c(OC)c3)cc2N)cc1OC,9,0,2,-4,-1,4,.,.
Fc1ccc(NC(=S)Nc2ccc(Br)cc2)cc1,-10,0,5,-1,-9,-26,.,.
Cc1ccc(-c2ccc3c(c2)O[C@H](CN(C)C(=O)C2CC2)[C@@H](C)CN([C@@H](C)CO)S3(=O)=O)cc1,-20,.,.,.,.,.,.,.
O=C1CC(c2ccc3c(c2)OCCO3)Oc2ccc([N+](=O)[O-])cc21 (configuration not stated),-31,0,98*,55*,-26,85*,66*,64*
Cc1cccc(-c2cc3nc(C)c(C)c(NCCCn4ccnc4)n3n2)c1,-16,1,-25,19*,3,12,2,-5
O=C(COC(=O)c1ccccc1[N+](=O)[O-])c1ccc(C2CCCCC2)cc1,.,2,81*,51*,12,78*,63*,79*
Cc1nn(-c2ccccc2)c(Cl)c1/C=N/Nc1ccc(Cl)c(C(=O)O)c1,?,0,-11,38*,18,-74,84*,78*
C[C@@H](C(=O)Nc1ccc2c(c1)OCO2)n1c(=O)[nH]c2ccccc2c1=O,19,0,-5,5,-3,2,.,.
O=C(Cc1ccc(F)cc1)Nc1nnc(SCC(=O)N2CCCCC2)s1,11,0,-8,-3,-4,7,.,.
O=C(O)c1ccc(NS(=O)(=O)c2ccc3c(c2)C(=O)c2ccccc2C3=O)cc1,7,0,8,28*,-6,-5,2,-7
